# Laboratory results from PubChem BioAssay (Tox21).
# Inconclusive results are not listed. Where a call stands in place of a potency, no number is given. Calls of active or inactive are those of the source. The call rests on the fitted dose curve.
# Biological target: Acetylcholinesterase (Homo sapiens) (UniProt P22303)
# Assay: Acetylcholinesterase (AChE) small molecule antagonists: colormetric cell-based qHTS assay (AID 1347395); further: nearly all actives have a fitted effect of over 30% in size
# Details: SH-SY5Y cells AChE activity, colorimetric (Ellman); series mostly up to 115 µM
# In short: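 After overnight attachment at 37 C, SH-SY5Y cells get 30 min compound exposure; detection cocktail (acetylthiocholine, DTNB) then incubates 90 min at 37 C, and absorbance reflects AChE-generated thiocholine.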
# Potency means the concentration at half of the fitted maximal effect.
# Sequence of Acetylcholinesterase (Homo sapiens) (P22303 whole entry, looked up): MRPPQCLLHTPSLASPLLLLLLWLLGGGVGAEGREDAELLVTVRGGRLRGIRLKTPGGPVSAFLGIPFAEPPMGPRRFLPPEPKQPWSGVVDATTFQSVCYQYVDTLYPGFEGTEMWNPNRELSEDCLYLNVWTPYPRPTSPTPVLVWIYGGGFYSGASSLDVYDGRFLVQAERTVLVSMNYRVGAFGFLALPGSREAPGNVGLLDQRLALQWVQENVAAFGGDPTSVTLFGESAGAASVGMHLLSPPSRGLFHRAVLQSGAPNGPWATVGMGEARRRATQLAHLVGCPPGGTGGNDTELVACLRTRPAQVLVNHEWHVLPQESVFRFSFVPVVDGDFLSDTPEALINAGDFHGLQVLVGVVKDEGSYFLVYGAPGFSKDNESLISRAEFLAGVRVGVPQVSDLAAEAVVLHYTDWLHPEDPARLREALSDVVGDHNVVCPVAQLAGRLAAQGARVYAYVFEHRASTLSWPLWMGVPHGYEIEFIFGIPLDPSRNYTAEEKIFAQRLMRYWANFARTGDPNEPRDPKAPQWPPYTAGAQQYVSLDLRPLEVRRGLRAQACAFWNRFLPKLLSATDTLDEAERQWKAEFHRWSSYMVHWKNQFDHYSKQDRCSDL
row,Structure (SMILES),Potency
1,CC(C)(c1ccccc1)c1ccccc1,inactive
2,C=CC(=O)OCCOC(=O)C=C,inactive
3,O=C(CCCl)NCc1ccccc1,inactive
4,O=C1c2c(O)ccc(Nc3ccc(CCO)cc3)c2C(=O)c2c([N+](=O)[O-])ccc(O)c21,8.94 µM (active)
5,CC(C)=CCC/C(C)=C/C=O,inactive
6,C1CCCCC1,inactive
7,C/C=C/c1ccc(OCC)c(O)c1,inactive
8,O=C(O)CCCCCCCCCCC(=O)O,inactive
9,CC(C#N)(CCC(=O)O)N=NC(C)(C#N)CCC(=O)O (stereo not given),inactive
10,CCCCCCCC1CCCC1=O (stereo not given),inactive
11,CC(C)(C)C(=O)C1C(=O)c2ccccc2C1=O,inactive
12,Cc1ccc(C(C)C)cc2c(C)ccc1-2,inactive
13,CCCCOC(=O)CC(CC(=O)OCCCC)(OC(C)=O)C(=O)OCCCC,inactive
14,CCCCCCOC(=O)CCCCCCCC(=O)OCCCCCC,inactive
15,O=[N+]([O-])c1cc(C2CCCCC2)c(O)c([N+](=O)[O-])c1,inactive
16,CCCCN(CCCC)CCCCCCN(CCCC)CCCC,inactive
17,CC1=NN(c2ccc(S(=O)(=O)O)cc2)C(=O)C1,inactive
18,O=Cc1ccccc1C=O,inactive
19,c1ccc(Nc2cccc3ccccc23)cc1,inactive
20,C=COC(=O)C(C)(CC)CCC(C)C (stereo not given),inactive

row,Structure (SMILES),Potency
1,CCCCCCCCC=O,inactive
2,Oc1ccccc1F,inactive
3,O=C(O)c1ccccc1Cl,inactive
4,CC(=O)NS(=O)(=O)c1ccc(N)cc1,inactive
5,Nc1cccc(N)n1,inactive
6,CCCCCCCCCCCCCC(=O)O,inactive
7,Cc1cc(C)c(C)cc1C,inactive
8,CSc1ccc(Cl)cc1,inactive
9,CCCN(CCC)C(=O)SCC,inactive
10,CCCCCCCCCCCCCCO,inactive
11,O=Cc1cccc([N+](=O)[O-])c1,inactive
12,O=C(NCN1CCOCC1)c1cnccn1,inactive
13,CCOCCOCCO,inactive
14,CC(=O)Oc1cccc(O)c1,inactive
15,CCN(CC)CC1CCCCN1CC(=O)N1c2ccccc2C(=O)Nc2cccnc21 (stereo not given),inactive
16,CCCCCCCCCCCCCCCCCC(=O)OCC(O)CO (stereo not given),inactive
17,CCOc1c(N2CCOCC2)cnn(C)c1=O,inactive
18,COc1ccc2[nH]cc(CCNC(C)=O)c2c1,inactive
19,Clc1ccccn1,inactive
20,CC(C)(C)c1nnc(NS(=O)(=O)c2ccccc2)s1,inactive

# Biological target: Acetylcholinesterase (Homo sapiens) (UniProt P22303)
# Assay: Acetylcholinesterase (AChE) small molecule antagonists: enzyme-based qHTS assay (AID 1347397); further: nearly all actives have a fitted effect of over 55% in size
# Details: Potency: AChE enzyme activity inhibition; outcome: AChE enzyme activity inhibition; series mostly up to 115 µM
# In short: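 In this quantitative HTS, compounds from the Tox21 10K collection were preincubated 30 min at ambient temperature with recombinant human AChE dispensed at 50 mU/mL. Hydrolysis of acetylthiocholine was then followed for 10 min by DTNB colour development.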
row,Structure (SMILES),Potency
1,CC(C)(c1ccccc1)c1ccccc1,inactive
2,C=CC(=O)OCCOC(=O)C=C,inactive
3,O=C(CCCl)NCc1ccccc1,inactive
4,O=C1c2c(O)ccc(Nc3ccc(CCO)cc3)c2C(=O)c2c([N+](=O)[O-])ccc(O)c21,20 µM (active)
5,CC(C)=CCC/C(C)=C/C=O,inactive
6,C1CCCCC1,inactive
7,C/C=C/c1ccc(OCC)c(O)c1,inactive
8,O=C(O)CCCCCCCCCCC(=O)O,inactive
9,CC(C#N)(CCC(=O)O)N=NC(C)(C#N)CCC(=O)O (stereo not given),inactive
10,CCCCCCCC1CCCC1=O (stereo not given),inactive
11,CC(C)(C)C(=O)C1C(=O)c2ccccc2C1=O,inactive
12,Cc1ccc(C(C)C)cc2c(C)ccc1-2,inactive
13,CCCCOC(=O)CC(CC(=O)OCCCC)(OC(C)=O)C(=O)OCCCC,inactive
14,CCCCCCOC(=O)CCCCCCCC(=O)OCCCCCC,inactive
15,O=[N+]([O-])c1cc(C2CCCCC2)c(O)c([N+](=O)[O-])c1,inactive
16,CCCCN(CCCC)CCCCCCN(CCCC)CCCC,inactive
17,CC1=NN(c2ccc(S(=O)(=O)O)cc2)C(=O)C1,inactive
18,O=Cc1ccccc1C=O,inactive
19,c1ccc(Nc2cccc3ccccc23)cc1,inactive
20,C=COC(=O)C(C)(CC)CCC(C)C (stereo not given),inactive

row,Structure (SMILES),Potency
1,CCCCCCCCC=O,inactive
2,Oc1ccccc1F,inactive
3,O=C(O)c1ccccc1Cl,inactive
4,CC(=O)NS(=O)(=O)c1ccc(N)cc1,inactive
5,Nc1cccc(N)n1,inactive
6,CCCCCCCCCCCCCC(=O)O,inactive
7,Cc1cc(C)c(C)cc1C,inactive
8,CSc1ccc(Cl)cc1,inactive
9,CCCN(CCC)C(=O)SCC,inactive
10,CCCCCCCCCCCCCCO,inactive
11,O=Cc1cccc([N+](=O)[O-])c1,inactive
12,O=C(NCN1CCOCC1)c1cnccn1,inactive
13,CCOCCOCCO,inactive
14,CC(=O)Oc1cccc(O)c1,inactive
15,CCN(CC)CC1CCCCN1CC(=O)N1c2ccccc2C(=O)Nc2cccnc21 (stereo not given),inactive
16,CCCCCCCCCCCCCCCCCC(=O)OCC(O)CO (stereo not given),inactive
17,CCOc1c(N2CCOCC2)cnn(C)c1=O,inactive
18,COc1ccc2[nH]cc(CCNC(C)=O)c2c1,inactive
19,Clc1ccccn1,inactive
20,CC(C)(C)c1nnc(NS(=O)(=O)c2ccccc2)s1,inactive

# Biological target: Acetylcholinesterase (Homo sapiens) (UniProt P22303)
# Assay: Acetylcholinesterase (AChE) small molecule antagonists: fluorescence cell-based qHTS assay (AID 1347398); further: nearly all actives have a fitted effect of over 50% in size
# Details: SH-SY5Y cells; Potency: AChE activity; outcome: AChE activity; series mostly up to 115 µM
# In short: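 Cells (SH-SY5Y) attached overnight, were dosed with compound or DMSO vehicle for 30 min at 37 C, and then incubated 40 min at room temperature with acetylthiocholine and Thiolite Green; green fluorescence indexed AChE activity.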
row,Structure (SMILES),Potency
1,CC(C)(c1ccccc1)c1ccccc1,inactive
2,C=CC(=O)OCCOC(=O)C=C,inactive
3,O=C(CCCl)NCc1ccccc1,inactive
4,O=C1c2c(O)ccc(Nc3ccc(CCO)cc3)c2C(=O)c2c([N+](=O)[O-])ccc(O)c21,11.2 µM (active)
5,CC(C)=CCC/C(C)=C/C=O,inactive
6,C1CCCCC1,inactive
7,C/C=C/c1ccc(OCC)c(O)c1,inactive
8,O=C(O)CCCCCCCCCCC(=O)O,inactive
9,CC(C#N)(CCC(=O)O)N=NC(C)(C#N)CCC(=O)O (stereo not given),inactive
10,CCCCCCCC1CCCC1=O (stereo not given),inactive
11,CC(C)(C)C(=O)C1C(=O)c2ccccc2C1=O,inactive
12,Cc1ccc(C(C)C)cc2c(C)ccc1-2,inactive
13,CCCCOC(=O)CC(CC(=O)OCCCC)(OC(C)=O)C(=O)OCCCC,inactive
14,CCCCCCOC(=O)CCCCCCCC(=O)OCCCCCC,inactive
15,O=[N+]([O-])c1cc(C2CCCCC2)c(O)c([N+](=O)[O-])c1,inactive
16,CCCCN(CCCC)CCCCCCN(CCCC)CCCC,inactive
17,CC1=NN(c2ccc(S(=O)(=O)O)cc2)C(=O)C1,inactive
18,O=Cc1ccccc1C=O,inactive
19,c1ccc(Nc2cccc3ccccc23)cc1,inactive
20,C=COC(=O)C(C)(CC)CCC(C)C (stereo not given),inactive

row,Structure (SMILES),Potency
1,CCCCCCCCC=O,inactive
2,Oc1ccccc1F,inactive
3,O=C(O)c1ccccc1Cl,inactive
4,CC(=O)NS(=O)(=O)c1ccc(N)cc1,inactive
5,Nc1cccc(N)n1,inactive
6,CCCCCCCCCCCCCC(=O)O,inactive
7,Cc1cc(C)c(C)cc1C,inactive
8,CSc1ccc(Cl)cc1,inactive
9,CCCN(CCC)C(=O)SCC,inactive
10,CCCCCCCCCCCCCCO,inactive
11,O=Cc1cccc([N+](=O)[O-])c1,inactive
12,O=C(NCN1CCOCC1)c1cnccn1,inactive
13,CCOCCOCCO,inactive
14,CC(=O)Oc1cccc(O)c1,inactive
15,CCN(CC)CC1CCCCN1CC(=O)N1c2ccccc2C(=O)Nc2cccnc21 (stereo not given),inactive
16,CCCCCCCCCCCCCCCCCC(=O)OCC(O)CO (stereo not given),inactive
17,CCOc1c(N2CCOCC2)cnn(C)c1=O,inactive
18,COc1ccc2[nH]cc(CCNC(C)=O)c2c1,inactive
19,Clc1ccccn1,inactive
20,CC(C)(C)c1nnc(NS(=O)(=O)c2ccccc2)s1,inactive
